Measured values published in PubChem BioAssay.

How the values were obtained:
[1] = test system: Human papillomavirus type 1a protein E7 (residues 44-93); assay: HPV1a E7 fragment binders on microarrays, primary screen, biochemical, small-molecule microarray, residues 44-93, 635 nm fluorescence (AID 1108); conditions: small-molecule microarray binding, fluorescence 635 nm; higher = more signal;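 further: E7 fragment applied at 1 µg/mL in TBST for 1 h at 4 C; score combines spot fluorescence with its signal to noise ratio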
[2] = modulators of HCV replicon luciferase signal, primary screen, HCV replication inhibitor project, Huh7 cells, luciferase reporter (AID 1109); conditions: 48 h, higher = more signal;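 further: huh7 hepatoma cells harbouring a luciferase neomycin HCV replicon reporter; luciferase luminescence as measure of HCV replicon replication; test concentration not given here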
[3] = target: Left-right determination factor 2 (Homo sapiens) (UniProt O00292); assay: LEFTY2 binders on small-molecule microarrays, primary screen, biochemical, small-molecule microarray, 635 nm fluorescence scan (AID 1110); conditions: LEFTY2 binding, higher = more signal
[4] = target: Calmodulin-1 (Homo sapiens) (UniProt P0DP23); assay: CALM1 binders on microarrays, EGTA buffer, profiling panel, biochemical, small-molecule microarray, Cy5-labelled CALM1 (AID 1111); conditions: Cy5-CALM1 binding fluorescence, higher = more signal;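 further: labelled calmodulin applied in Tris saline Tween buffer holding calcium plus EGTA and DTT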
[5] = target: Calmodulin-1 (Homo sapiens) (UniProt P0DP23); assay: calcium-bound CALM1 binders on microarrays, profiling panel, artefact control for SMM control-protein annotation, biochemical, small-molecule microarray, Cy5-labelled CALM1, plus calcium (AID 1112); conditions: Cy5-CALM1 binding fluorescence, higher = more signal;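 further: score merges spot fluorescence with signal to noise from triplicate slides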
[6] = small-molecule microarray binders of probe aWnt5a, primary screen, biochemical, biotinylated probe, 635/667 nm fluorescence (AID 1113); conditions: higher = more signal;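 further: score merges 667 nm fluorescence intensity with signal-to-noise per printed feature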
[7] = small-molecule microarray binders of probe aShh, primary screen, biochemical, biotinylated probe, 635/667 nm fluorescence (AID 1114); conditions: higher = more signal;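 further: probe is biotin-labelled aShh protein from a stem cell growth factor screen; measures binding of labelled protein to compounds printed on the slide; score merges feature fluorescence at 667 nm with signal-to-noise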
[8] = small-molecule microarray binders of probe aNog, primary screen, biochemical, biotinylated probe, 635/667 nm fluorescence (AID 1115); conditions: higher = more signal;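 further: probe is biotinylated aNog protein used at 0.15 µg/mL for 1 h at 4 C; z-score combines 667 nm fluorescence of each spot with its signal to noise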
[9] = target: Torsin-1A-interacting protein 1 (Homo sapiens) (UniProt Q5JTV8); assay: LAP1 binders from COS7 cell lysate, primary screen, small-molecule microarray, 635/667 nm fluorescence (AID 1116); conditions: COS7-hLAP1 lysate binding, 635 nm fluorescence, higher = more signal
[10] = target: Alpha-bungarotoxin (Bungarus multicinctus) (UniProt P60615); assay: alpha-bungarotoxin binders on microarray, profiling panel, artefact control for SMM control protein annotation, biochemical, small-molecule microarray, Alexa647 label, 635/667 nm fluorescence (AID 1117); conditions: alpha-BTX-A647 binding fluorescence, higher = more signal
Chain of Alpha-bungarotoxin (Bungarus multicinctus) (P60615 whole entry, looked up): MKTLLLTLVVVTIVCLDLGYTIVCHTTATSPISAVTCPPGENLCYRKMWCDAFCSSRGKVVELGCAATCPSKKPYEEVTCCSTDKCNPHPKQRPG

Chain of Left-right determination factor 2 (Homo sapiens) (O00292 whole entry, looked up): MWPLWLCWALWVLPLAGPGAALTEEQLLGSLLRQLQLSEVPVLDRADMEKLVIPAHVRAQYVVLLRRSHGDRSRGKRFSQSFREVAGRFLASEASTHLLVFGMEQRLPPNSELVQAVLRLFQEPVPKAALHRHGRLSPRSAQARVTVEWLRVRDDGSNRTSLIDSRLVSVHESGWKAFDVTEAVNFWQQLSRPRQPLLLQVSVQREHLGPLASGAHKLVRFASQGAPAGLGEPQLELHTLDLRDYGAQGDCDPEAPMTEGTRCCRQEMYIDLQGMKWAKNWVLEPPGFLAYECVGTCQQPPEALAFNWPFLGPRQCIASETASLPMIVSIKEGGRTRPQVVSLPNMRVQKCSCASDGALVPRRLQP
Chain of Torsin-1A-interacting protein 1 (Homo sapiens) (Q5JTV8 whole entry, looked up): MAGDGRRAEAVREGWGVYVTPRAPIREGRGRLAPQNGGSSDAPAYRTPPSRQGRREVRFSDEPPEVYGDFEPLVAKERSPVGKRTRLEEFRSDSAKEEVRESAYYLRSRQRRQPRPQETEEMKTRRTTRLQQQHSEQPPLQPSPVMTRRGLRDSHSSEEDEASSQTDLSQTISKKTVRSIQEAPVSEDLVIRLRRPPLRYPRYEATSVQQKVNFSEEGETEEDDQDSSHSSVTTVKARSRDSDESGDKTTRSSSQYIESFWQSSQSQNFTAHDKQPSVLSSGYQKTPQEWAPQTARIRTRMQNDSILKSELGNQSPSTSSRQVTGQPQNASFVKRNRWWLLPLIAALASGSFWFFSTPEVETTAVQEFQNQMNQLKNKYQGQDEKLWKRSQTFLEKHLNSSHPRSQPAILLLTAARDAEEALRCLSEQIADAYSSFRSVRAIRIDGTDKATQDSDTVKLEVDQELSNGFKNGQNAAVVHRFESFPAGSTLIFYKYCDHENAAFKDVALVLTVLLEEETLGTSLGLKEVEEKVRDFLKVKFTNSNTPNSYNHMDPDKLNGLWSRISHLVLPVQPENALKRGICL

SMILES	composite z-score [1]	z-score [2]	composite z-score [3]	composite z-score [4]	composite z-score [5]	composite z-score [6]	composite z-score [7]	composite z-score [8]	composite z-score [9]	composite z-score [10]
Cc1ccc(C(C)C)n1C(=O)OC(C)(C)C	0.471	1.85	0.587	-0.159	-0.659	-0.0704	-0.13	-0.255	0.241	0.0251
O=C1[C@H]2[C@H]3[C@H](O)[C@H](O)CC(=NO[C@@H]4O[C@H](CO)[C@@H](O)[C@H](O)[C@H]4O)[C@@H]3CC[C@H]2C(=O)N1C[C@@H]1CCCO1	1.3	-0.682	0.495	-0.158	-0.572	-0.28	-0.0769	-0.238	-0.0974	-0.103
CC(C)=NO[C@@H](C)c1cn([C@H](CO)Cc2ccccc2)nn1	0.833	1.13	0.802	-0.03	-0.408	0.0044	-0.0794	-0.35	0.541	0.392
CCCNC(=O)OC[C@H]1O[C@H](CCON=C[C@@H](NS(=O)(=O)c2ccc(C)cc2)[C@H](C)C=CCC(=O)OC)C=C[C@@H]1Oc1ccc(OC)cc1	0.186	-1.65	0.65	-1.21	-1	-0.117	-0.138	-0.0312	0.247	0.0462
COc1ccc(OC[C@@H](CO)OC)cc1	0.0047	-0.719	0.178	-0.584	-0.671	-0.244	0.0639	-0.0448	0.551	0.0276
CCCCOC(OCCCC)C(O)CSc1ccc2ccccc2c1 (stereo not given)	0.711	0.0395	0.64	-0.24	-0.19	-0.0441	0.171	-0.0281	0.506	0.086
CC(CCN1CCCc2nc(C)c(C)cc21)=NO[C@H](C)c1cn([C@H](CO)Cc2ccccc2)nn1	1.01	-1.73	0.796	-0.276	-0.519	-0.0704	-0.16	0.029	0.613	-0.207
CCOC(=O)CCN1C(=O)[C@H]2[C@H]3[C@H](O)[C@H](O)CC(=NO[C@@H]4O[C@H](CO)[C@@H](O)[C@H](O)[C@H]4O)[C@H]3CC[C@H]2C1=O	0.0713	0.587	0.523	0.112	-0.847	-0.0286	-0.156	-0.0309	-0.127	0.263
COC(=O)C1=C(C)N(Cc2ccccc2)C2=C3C(=O)OCC[C@@H]3[C@@](O)(C(=O)OC)C(=O)N2[C@@H]1c1ccccc1	-0.0816	0.935	0.528	-0.0583	-0.689	-0.13	0.0278	-0.189	-0.207	0.415
C=CC[C@@H]1C=CC(ON=C(C)C)[C@@H](CO)O1 (stereo not given in full)	-1.17	0.931	0.0335	-0.253	0.0283	-0.0701	-0.2	-0.303	-0.275	-0.139
COC(=O)[C@@H]1CC[C@H](C)[C@@H](c2ccc(Br)cc2)N1C(=O)C(F)(F)F	-1.1	-0.317	0.179	-0.257	0.137	-0.226	-0.476	-0.127	-0.287	0.263
CON=C(C)CCN1CCc2nc(-c3ccccc3)c(-c3ccccc3)cc2C1	-0.539	-4.3	-0.117	0.709	0.0504	-0.219	-0.0011	0.107	0.0735	-0.107
C[C@@H]1CC[C@H]2C(=O)O[C@@H](COc3ccc(C(C)(C)C)cc3)CN2[C@H]1c1ccc(Br)cc1	0.269	-0.157	0.193	-0.543	-0.229	-0.0704	-0.214	0.0762	0.0021	0.315
C[C@H]1CC[C@@H](C(=O)O)N[C@@H]1c1cccc(N2CCCC2=O)c1	0.4	1.09	0.263	-0.438	-0.55	-0.178	-0.2	-0.181	0.0221	0.197
CCOC(=O)[C@H](Cc1ccccc1)NC(=O)CCC1CC(OC(=O)NCc2ccc3c(c2)OCO3)CC2(CCCC(COC(=O)NCCOC)O2)O1 (stereo not given in full)	1.36	-1.08	0.545	0.353	-0.194	-0.124	-0.153	-0.0524	0.609	0.591
COC(=O)CC=C[C@@H](C)[C@@H](C=NOC[C@@H](C)[C@H](OCc1ccccc1)C(C)C)NS(=O)(=O)c1ccc(C)cc1	-0.482	-1.44	0.21	-1.51	-1.26	-0.148	-0.0977	-0.541	0.161	-1.25
CCOC(=O)CCN1C(=O)[C@H]2[C@@H]3C(=CC[C@H]2C1=O)C(=O)[C@H]1O[C@H]1[C@H]3O	-0.636	-4.75	-0.72	-0.719	-0.481	-0.222	-0.221	-0.358	0.447	-0.473
CO[C@@H]1C=CCC(=O)N[C@@H](C)C(=O)OC[C@@H](NS(=O)(=O)c2ccc(C)cc2)[C@H](C)C=CCC(=O)OC[C@H]1C	-0.844	0.46	0.957	-0.062	-0.417	-0.18	0.0442	-0.0116	-0.159	-0.135
